The text below walks through data of PubChem BioAssay.

A short description of experiment [1]: antimalarial activity against Dd2 strain (AID 2302;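 active = growth inhibition above 50% at the single 2 µM test dose, taken to imply half-maximal potency below 2 µM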;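 note: 0% = DMSO untreated growth and 100% = chloroquine plus artemisinin killed control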). The note with it: P. falciparum Dd2 in RBCs, LDH growth readout, 72 h; at 2 µM; stronger effect = higher value.
Experiment [2] is described as follows: human hepatoma cell viability loss – ATP luminescence, cytotoxicity control for P. falciparum antimalarial project, primary screen (AID 2303;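 active = inhibition above 50%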;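 note: 0% = DMSO wells and 100% = digitonin-killed cells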). The settings on record: HepG2 viability, 24-48 h, at 10 µM, stronger effect = higher value.
Experiment [3] addresses L-lactate dehydrogenase (Plasmodium falciparum (isolate CDC / Honduras)) (UniProt Q27743). The experiment in a line: PfLDH activity inhibition – cell lysate, 3D7 strain, counter-screen for P. falciparum growth inhibition project (AID 2304).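 Note: 0% = vehicle and 100% = reference inhibitor.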 The settings on record: P. falciparum 3D7 crude extract, LDH APAD/NBT absorbance; at 2 µM; stronger effect = higher value.
A short description of experiment [4]: inhibition of 3D7 malaria parasite growth – strain 3D7 (AID 2306).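 Note: 0% = DMSO wells and 100% = chloroquine plus artemisinin control wells.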 The note with it: P. falciparum 3D7 erythrocytic growth, LDH absorbance, 72 h; at 2 µM; stronger effect = higher value.
Experiment [5] addresses Calcium-dependent protein kinase 1 (Plasmodium falciparum (isolate 3D7)) (UniProt P62344). The experiment in a line: PfCDPK1 kinase inhibitors, biochemical, TCAMS library (AID 1159585; cut-off not given, nearly all actives have IC50 up to about 0.98 µM;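 note: inhibitors leave more ATP so luminescence rises with inhibition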). The settings on record: recombinant PfCDPK1, Kinase-Glo ATP depletion luminescence. In general terms: Kinase-Glo measures the ATP left after a reaction by luminescence.
Experiment [6] has as its target Plasmodium falciparum protein kinase 6 (PK6, PF3D7_1337100) (UniProt Q8IDW1). Nature of the experiment: PfPK6 kinase inhibitors, biochemical, TCAMS library (AID 1159586). The note with it: recombinant PfPK6, Kinase-Glo ATP depletion luminescence.
For experiment [7], the target named is Protein kinase 7 (PK7), Plasmodium falciparum 3D7 (PF3D7_0213400) (UniProt Q7YTF7). The experiment in a line: inhibition of Plasmodium PK7 catalytic activity – biochemical, TCAMS antimalarial set, Kinase-Glo luminescence (AID 1159587). The settings on record: recombinant PfPK7, Kinase-Glo ATP depletion luminescence.
For experiment [8], the target named is Calcium-dependent protein kinase 4 (Plasmodium falciparum (isolate 3D7)) (UniProt Q8IBS5). Nature of the experiment: PfCDPK4 kinase inhibitors, biochemical, TCAMS library (AID 1159588; cut-off not given, nearly all actives have IC50 up to about 0.91 µM). The settings on record: recombinant PfCDPK4, Kinase-Glo ATP depletion luminescence.
Experiment [9] is described as follows: viability loss in pontine glioma line – cell-based, JHH-DIPG-1, MIPE4.0, CellTiter-Glo, qHTS, dose response (AID 1347062; cut-off not given, nearly all actives have AC50 up to about 27 µM). The settings on record: JHH-DIPG-1 viability, CellTiter-Glo ATP luminescence.
Experiment [10] can be described thus: viability loss in pontine glioma line – cell-based, SU-DIPG-IV, MIPE4.0, CellTiter-Glo, qHTS, dose response (AID 1347063; cut-off not given, nearly all actives have AC50 up to about 30 µM;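 note: compound exposure lasted 48 hours before the viability readout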). The note with it: CellTiter-Glo ATP luminescence. (ATP-based viability assays read luminescence as a measure of living cells.)
Experiment [11] in a line: compounds altering HSF1 focus formation in cells – imaging, Selleck Cancer Library (AID 1347162; in the data active = plate-normalised HSF1 focus index below about 0.46). The note with it: human cells, HSF1 nuclear foci imaging, at 10 µM; SSMD: measured here: HSF1 foci SSMD mean; cell count: measured here: cell number; plate-normalised HSF1 focus index: stronger effect = lower value.
Experiment [12] relates to Hepatitis C virus NS3 helicase. The experiment in a line: blockers of NS3h binding to ssDNA – biochemical, fluorescence polarization, LOPAC1280 library, primary screen (AID 687035; in the data active = inhibition above about 37%). The settings on record: Purified HCV NS3 helicase, Cy5-dT15 ssDNA binding fluorescence polarization; stronger effect = higher value; concentration not given here. For orientation: In fluorescence polarisation assays a small probe gives low polarisation when free and higher when bound to something large.

Experiment [13] can be described thus: compounds altering Cy5-DNA-NS3h complex signal – biochemical, LOPAC1280, artefact control for HCV NS3 helicase inhibitor project (AID 687037). The settings on record: Cy5-DNA-NS3h complex fluorescence interference counterscreen.
The nature of experiment [14]: blockers of cellular phospholipid synthesis – cell-based, LOPAC library, screen 4, primary screen (AID 1347384). The note with it: animal cells, phospholipid biosynthesis inhibition screen; at 10 µM.
Experiment [15] in a line: MELAS cybrid and Rieske KO viability enhancers – cell-based, MELAS cybrids, Rieske KO mouse fibroblasts, CellTiter-Glo, primary screen (AID 1508586;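 active = mean z-score across replicates of 1.96 or higher in either the MELAS or the Rieske mutant cell line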;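 note: z relative to plate mean and SD of compound and empty wells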). The settings on record: low glucose.
Experiment [16] deals with Aerobactin synthetase IucA (Klebsiella pneumoniae hvKP1). Nature of the experiment: IucA enzyme inhibition, primary screen, biochemical, Spectrum library (AID 1346200).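 Note: 100% = wells without compound and 0% = wells lacking enzyme.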 The settings on record: malachite green pyrophosphate, A620, at 8 µM, stronger effect = lower value.
For experiment [17], the target named is NAD(+) hydrolase SARM1 (Homo sapiens) (UniProt Q6SZW1). Nature of the experiment: blocking NAD cleavage by SARM1 SAM-TIR – cell lysate, NAD-Glo luminescence (AID 1508614;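 active = compound whose remaining NAD level is above about 45 nM, limit read from the data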;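 note: higher remaining NAD means stronger inhibition of SARM1 NADase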). The note with it: SAM-TIR HEK293T lysate NADase, at 1 µM, stronger effect = higher value.
Experiment [18] concerns Aerobactin synthetase IucA (Klebsiella pneumoniae, hypervirulent). The experiment in a line: biochemical IucA inhibition screen of LOPAC library by absorbance (AID 1346212).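 Note: 100% = no compound wells and 0% = no enzyme wells.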 The note with it: IucA enzyme assay, absorbance (OD) readout; stronger effect = lower value;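 tested at 8 µM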.
In experiment [19] the test system is Aerobactin synthetase IucA (Klebsiella pneumoniae). The experiment in a line: inhibition of K. pneumoniae IucA enzyme – biochemical, Tocris library, absorbance (AID 1345561).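 Note: 100% = enzyme without compound and 0% = no enzyme.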 The note with it: purified IucA enzyme assay, absorbance (OD) read-out; stronger effect = lower value;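 tested at 8 µM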.
Experiment [20] can be described thus: compounds altering circadian rhythm period length – cell-based, LOPAC library, luminescence reporter (AID 2774).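 Note: values are relative to mean of DMSO wells on each plate.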 The settings on record: circadian reporter cells, at 7 µM, actives lie on both sides.
Setting [21] is: MELAS cybrid survival, CellTiter-Glo 48 h, stronger effect = higher value.
Where [22] appears, read: Rieske KO mouse fibroblast survival, CellTiter-Glo 72 h.

For orientation: inhibition means the relative decrease from the control value, in per cent. A word on the remaining activity: it is the signal under treatment as a percentage of the control signal.

Several values for one entry are separate records, joined by “and”; a condition that tells them apart may be missing. Equal entries are not always repeated. Results filed as inconclusive are left out. For some of these results: Results with a measured potency or affinity are listed apart. Activity calls are given as the source filed them. Unless noted, the rule behind the calls is not given here.

Sequence of Plasmodium falciparum protein kinase 6 (PK6, PF3D7_1337100) (Q8IDW1 1-305): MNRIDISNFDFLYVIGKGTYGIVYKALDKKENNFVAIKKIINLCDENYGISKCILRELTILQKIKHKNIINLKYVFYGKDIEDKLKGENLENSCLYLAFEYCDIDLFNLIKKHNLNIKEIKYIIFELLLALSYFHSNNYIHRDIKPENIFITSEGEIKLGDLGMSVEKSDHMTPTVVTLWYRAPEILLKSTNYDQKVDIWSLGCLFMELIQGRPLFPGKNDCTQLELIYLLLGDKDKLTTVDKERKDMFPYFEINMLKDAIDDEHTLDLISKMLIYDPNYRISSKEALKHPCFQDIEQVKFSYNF
Sequence of Calcium-dependent protein kinase 1 (Plasmodium falciparum (isolate 3D7)) (P62344 whole entry, looked up): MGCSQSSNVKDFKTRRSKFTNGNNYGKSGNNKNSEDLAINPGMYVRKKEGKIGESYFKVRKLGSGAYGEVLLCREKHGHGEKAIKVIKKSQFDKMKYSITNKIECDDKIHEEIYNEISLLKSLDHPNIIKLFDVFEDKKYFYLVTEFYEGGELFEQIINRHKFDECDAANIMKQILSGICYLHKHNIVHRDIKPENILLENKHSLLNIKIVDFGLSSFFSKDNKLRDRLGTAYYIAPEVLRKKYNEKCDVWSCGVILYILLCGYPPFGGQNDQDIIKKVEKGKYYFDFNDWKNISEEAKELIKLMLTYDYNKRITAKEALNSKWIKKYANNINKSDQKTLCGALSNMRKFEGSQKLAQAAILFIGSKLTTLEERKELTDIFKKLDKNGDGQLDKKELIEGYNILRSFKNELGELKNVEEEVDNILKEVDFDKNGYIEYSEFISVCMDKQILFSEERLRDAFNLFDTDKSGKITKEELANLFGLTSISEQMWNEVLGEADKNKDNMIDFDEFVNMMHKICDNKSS
Sequence of Protein kinase 7 (PK7), Plasmodium falciparum 3D7 (PF3D7_0213400) (Q7YTF7 1-343): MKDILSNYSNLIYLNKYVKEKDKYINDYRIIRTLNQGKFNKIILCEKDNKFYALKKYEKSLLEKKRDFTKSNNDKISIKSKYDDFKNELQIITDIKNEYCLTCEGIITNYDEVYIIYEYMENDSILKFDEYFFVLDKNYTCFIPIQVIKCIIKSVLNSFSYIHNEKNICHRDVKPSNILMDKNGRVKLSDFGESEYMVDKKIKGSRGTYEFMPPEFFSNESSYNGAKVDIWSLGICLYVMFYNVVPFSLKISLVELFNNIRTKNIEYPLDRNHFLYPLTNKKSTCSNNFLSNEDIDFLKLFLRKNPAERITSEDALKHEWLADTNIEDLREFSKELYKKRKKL
Sequence of L-lactate dehydrogenase (Plasmodium falciparum (isolate CDC / Honduras)) (Q27743 whole entry, looked up): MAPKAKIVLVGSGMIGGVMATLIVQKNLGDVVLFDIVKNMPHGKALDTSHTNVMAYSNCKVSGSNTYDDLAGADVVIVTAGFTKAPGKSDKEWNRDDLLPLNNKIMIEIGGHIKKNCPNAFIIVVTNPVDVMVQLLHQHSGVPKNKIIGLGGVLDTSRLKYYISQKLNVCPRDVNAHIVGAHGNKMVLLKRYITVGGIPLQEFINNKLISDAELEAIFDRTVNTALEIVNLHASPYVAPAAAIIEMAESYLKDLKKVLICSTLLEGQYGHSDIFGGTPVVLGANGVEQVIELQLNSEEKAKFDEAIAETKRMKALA
Sequence of Calcium-dependent protein kinase 4 (Plasmodium falciparum (isolate 3D7)) (Q8IBS5 whole entry, looked up): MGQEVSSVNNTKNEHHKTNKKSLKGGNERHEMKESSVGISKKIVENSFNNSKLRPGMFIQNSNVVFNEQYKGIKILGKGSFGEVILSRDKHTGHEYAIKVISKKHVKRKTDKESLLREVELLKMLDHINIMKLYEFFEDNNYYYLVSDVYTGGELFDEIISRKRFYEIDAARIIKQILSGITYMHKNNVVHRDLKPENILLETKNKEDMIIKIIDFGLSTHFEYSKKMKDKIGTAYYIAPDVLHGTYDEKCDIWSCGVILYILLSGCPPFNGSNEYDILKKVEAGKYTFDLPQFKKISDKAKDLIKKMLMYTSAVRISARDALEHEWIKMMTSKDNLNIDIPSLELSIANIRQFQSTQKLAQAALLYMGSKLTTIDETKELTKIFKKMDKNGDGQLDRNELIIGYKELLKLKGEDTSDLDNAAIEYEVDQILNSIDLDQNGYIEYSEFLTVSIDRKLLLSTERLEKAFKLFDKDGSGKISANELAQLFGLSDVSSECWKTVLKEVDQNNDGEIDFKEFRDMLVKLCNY
Sequence of NAD(+) hydrolase SARM1 (Homo sapiens) (Q6SZW1 whole entry, looked up): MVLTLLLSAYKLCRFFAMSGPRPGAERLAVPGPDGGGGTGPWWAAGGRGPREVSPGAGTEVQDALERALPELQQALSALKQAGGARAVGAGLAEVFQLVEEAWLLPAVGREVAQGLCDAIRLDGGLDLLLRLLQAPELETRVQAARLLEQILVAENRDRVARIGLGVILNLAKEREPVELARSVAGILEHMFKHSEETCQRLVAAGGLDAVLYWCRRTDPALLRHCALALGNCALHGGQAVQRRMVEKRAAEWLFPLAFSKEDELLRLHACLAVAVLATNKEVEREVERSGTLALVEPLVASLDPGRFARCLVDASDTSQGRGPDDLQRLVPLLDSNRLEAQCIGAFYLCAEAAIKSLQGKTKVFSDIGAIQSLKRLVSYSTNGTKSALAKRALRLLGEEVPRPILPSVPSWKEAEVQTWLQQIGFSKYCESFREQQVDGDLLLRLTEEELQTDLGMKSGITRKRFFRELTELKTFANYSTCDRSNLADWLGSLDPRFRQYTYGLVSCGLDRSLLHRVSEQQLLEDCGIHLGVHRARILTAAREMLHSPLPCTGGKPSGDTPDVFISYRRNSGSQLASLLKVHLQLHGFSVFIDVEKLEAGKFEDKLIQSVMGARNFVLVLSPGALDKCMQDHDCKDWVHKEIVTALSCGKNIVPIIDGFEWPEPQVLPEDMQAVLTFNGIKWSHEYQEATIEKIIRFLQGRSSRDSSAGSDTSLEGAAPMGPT

For the compound `CNCCc1c(O)ccc2ccccc12`, the growth inhibition in experiment [1] is -1% (inactive); in experiment [4], 94% (active). Moreover, the inhibition was 6% (inactive) in experiment [2] and 2% (inactive) in [3]. Further, the outcome in [5], in experiment [6], in experiment [7] and in [8] was inactive.
For `CN1CC=C(c2c[nH]c3ccc(C(=O)c4nccs4)cc23)CC1`, the results for the growth inhibition in [1] and in experiment [4] were 73% (active) and 89% (active), respectively. Also, the inhibition in [3] was 7% (inactive). For the same compound, the outcome in [5], in experiment [6], in experiment [7] and in experiment [8] was inactive.
Regarding `COC(=O)c1ccc(CC(C)NCC(O)c2cccc(C(F)(F)F)c2)c(OC)c1` (configuration not stated), the figures for the growth inhibition in [1] and in experiment [4] were 98% (active) and 100% (active), respectively. Besides, the values for the inhibition in [2] and in experiment [3] were 5% (inactive) and 7% (inactive), respectively. In addition, the result in [5], in experiment [6], in experiment [7] and in [8] was inactive.
Consider `CC(C)CNCc1ccc(-c2cccc(CN(C(=O)CCC3CCCC3)C3CCN(Cc4ccccc4)CC3)c2)cc1`, for which the growth inhibition in [1] was 92% (active); in [4], 101% (active). The figures for the inhibition in [2] and in experiment [3] were 62% (active) and -7% (inactive), respectively. The outcome in experiment [5], in experiment [6], in experiment [7] and in experiment [8] was inactive.
On to `CC(Cc1ccc(SC(C)C)cc1)NCC(O)c1cccc(Cl)c1` (configuration not stated), for which the growth inhibition was 97% (active) in [1] and 99% (active) in [4]. The inhibition in experiment [2] is 5% (inactive); in experiment [3] it was -3% (inactive). Moreover, the result in experiment [5], in experiment [6], in experiment [7] and in experiment [8] was inactive.
Regarding `Cc1cc(N)nc2cc(CNCCc3ccccc3Br)ccc12`, the figures for the growth inhibition in [1] and in experiment [4] were 93% (active) and 101% (active), respectively. In addition, the inhibition in [2] was 47% (inactive); in experiment [3], 0% (inactive). Also, the result in experiment [5], in [6], in experiment [7] and in experiment [8] was inactive.
In the case of `CN1CC(c2ccc(Cl)c(Cl)c2)OC1=N` (configuration not stated), the growth inhibition in experiment [1] was 3% (inactive); in experiment [4], 99% (active). Besides, the inhibition in experiment [3] is 2% (inactive). Besides, the outcome in experiment [5], in [6], in experiment [7] and in [8] was inactive.
`CCN1CC[C@]2(c3cccc(OC)c3)Cc3nc4ccccc4c(-c4ccccc4)c3C[C@H]2C1`: the values for the growth inhibition in experiment [1] and in experiment [4] were 98% (active) and 99% (active), respectively. Besides, the inhibition in [2] is 0% (inactive); in [3], -4% (inactive). Besides, the result in experiment [5], in experiment [6], in [7] and in experiment [8] was inactive.
As for `COc1ccc(C[C@@H](C)NC[C@H](O)c2cccc(Cl)c2)cc1F`, the growth inhibition in [1] is 76% (active); in [4], 88% (active). The inhibition in experiment [2] was 2% (inactive); in experiment [3], -2% (inactive). The outcome in experiment [5], in [6], in [7] and in experiment [8] was inactive.
In the case of `COc1ccc2[nH]cc(C3=CCN(C[C@H]4C[C@@H]4C(=O)c4ccccc4)CC3)c2n1`, the growth inhibition is 93% (active) in experiment [1] and 95% (active) in experiment [4]. Further, the inhibition in experiment [2] was 22% (inactive); in [3], -8% (inactive). Further, the result in experiment [5], in experiment [6], in experiment [7] and in [8] was inactive.
Consider `Oc1ccccc1CNCC(O)c1cc(C(F)(F)F)cc(C(F)(F)F)c1` (configuration not stated), for which the figures for the growth inhibition in [1] and in experiment [4] were 100% (active) and 99% (active), respectively. The inhibition was 15% (inactive) in experiment [2] and 4% (inactive) in experiment [3]. Besides, the outcome in experiment [5], in experiment [6], in experiment [7] and in experiment [8] was inactive.
With `C[C@]12CCC(=O)C=C1CC[C@@H]1[C@@H]2CC[C@@]2(C)[C@H]1CC[C@]2(C)O`, the compound was called inactive in experiment [9].
Regarding `CC(C)[C@]12O[C@H]1[C@@H]1O[C@]13[C@]1(O[C@H]1C[C@H]1C4=C(CC[C@@]13C)C(=O)OC4)[C@@H]2O`, the compound was called inactive in experiment [9]. Besides, the compound was classed as inactive in experiment [10]. Moreover, in experiment [11], the SSMD was -5.07, the cell count came out at 6670 and the plate-normalised HSF1 focus index was 0.769 (inactive).
Consider `CC[C@@H](C(N)=O)N1CCCC1=O`, for which the inhibition in [12] was -4% (inactive). Moreover, the fluorescence ratio (interference) in experiment [13] was 1 (inactive). The compound was classed as inactive in experiment [9], in [10] and in experiment [14]. Besides, the z-score in [15] (setting [21]) is -0.985 (inactive) and 0.498 (inactive); in [15] (setting [22]), 0.204 and -0.0344.
In the case of `Cc1ccc(-c2nc3ccc(C)cn3c2CC(=O)N(C)C)cc1`, the activity remaining in experiment [16] is 101% (inactive). For the same compound, in [17], the remaining NAD is 10 nM (inactive).
On to `C[C@]12CC(=CO)C(=O)C[C@@H]1CC[C@@H]1[C@@H]2CC[C@@]2(C)[C@H]1CC[C@]2(C)O`, for which the z-score was 0.172 (inactive) in experiment [15] (setting [21]) and 0.741 in experiment [15] (setting [22]).
Regarding `COc1ccc2c(c1)C13CCCC[C@@H]1C(C2)N(C)CC3` (some centres not stated), the remaining activity in [18] was 108% (inactive).
On to `NC(=NCc1ccc(Cl)cc1)SCCCc1cnc[nH]1`, for which the remaining activity in experiment [19] is 102% (inactive).
Still for that read-out and setting: next, `COc1ccc2[nH]cc(C3=CCNCC3)c2c1`: 103% (inactive); `CS(=O)(=O)Nc1ccc(Cc2noc(-c3ccc4[nH]cc(CCN)c4c3)n2)cc1`: 103% (inactive).
Turning to `C[N+]1(C)CCN(c2ccccc2)CC1`, in experiment [20], the period change was -0.125 h (inactive). For the same compound, in experiment [12], the inhibition was -1% (inactive). For the same compound, in [13], the fluorescence ratio (interference) is 1 (inactive). Besides, in [18], the remaining activity is 113% (inactive). For the same compound, the compound was classed as inactive in experiment [14].
Take `C[C@]12CC[C@H]3[C@@H](CCC4=CC(=O)CC[C@@H]43)[C@@H]1CC[C@@H]2O`: the figures for the z-score in experiment [15] (setting [21]) and in experiment [15] (setting [22]) were 0.634 (inactive) and 0.271, respectively.
For the compound `Oc1cc2c(cc1O)[C@H]1c3ccccc3CN[C@@H]1CC2`, the period change in [20] was -0.1 h (inactive). Moreover, the remaining activity in experiment [19] was 97.5% (inactive).
Regarding `COc1ccc(CCN)cc1OC`, the z-score in experiment [15] (setting [21]) was 0.19 (inactive); in experiment [15] (setting [22]), 0.0302.
For the compound `CCCCC/C=C\C/C=C\C/C=C\C/C=C\CCCC(=O)Nc1ccc(O)cc1`, the remaining activity in experiment [19] was 113% (inactive).
Turning to `O[C@@H]1CCCC[C@H]1N1CCC(c2ccccc2)CC1`, in [19], the remaining activity was 96.8% (inactive). Besides, the z-score is -0.566 (inactive) in experiment [15] (setting [21]) and -0.671 in [15] (setting [22]).
As to `COC(=O)N1CCN(C(=O)Cc2ccc(Cl)c(Cl)c2)C(CN2CCCC2)C1` (configuration not stated), the period change in experiment [20] is -0.045 h (inactive). Moreover, the inhibition in experiment [12] was -4% (inactive). In experiment [13], the fluorescence ratio (interference) was 1 (inactive). Moreover, the remaining activity in experiment [18] was 101% (inactive). The result in experiment [14] was inactive.
